The target of experiment [1] is Lysosomal acid glucosylceramidase (Homo sapiens) (UniProt P04062). Description: Glucocerebrosidase-p2 (AID 348; in the data active means potency below about 10 µM; further: potency means the concentration at half of the fitted maximal effect). The settings on record: purified GBA, blue fluorogenic substrate, 40 min. In short, it runs like this:
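Compounds titrated from 0.6 nM upwards against 0.2 nM enzyme in pH 5.9 citric acid/KH2PO4, taurocholate, tween-20; blue fluorogenic substrate 80 uM, 40 min room temperature, stopped and read Ex 365/Em 440 for AC50.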

Experiment [2] is described as follows: AP1 Signaling Pathway (AID 357). Further: on the % scale 0 is the no-effect control and ±100 the full control effect. The settings on record: ME-180 AP-1-bla reporter, EGF-induced, beta-lactamase ratio, 5 h; at 7.69 µM (top of the series) unless noted. In short, it runs like this: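 ME-180 cells with beta-lactamase reporter under AP-1 response element, stimulated with EC50 EGF; compounds tested in titration series, 5 h at 37 °C. CCF4 substrate added 2.5 h at room temperature; 460/530 nm emission ratio gave %activity and AC50.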

The target of experiment [3] is Cytochrome P450 1A2 (Homo sapiens) (UniProt P05177). Description: p450-cyp1a2 (AID 410; calls by dose curve; further: potency means the concentration at half of the fitted maximal effect). The settings on record: recombinant CYP1A2, luciferin-ME demethylation, luminescence; series mostly up to 57 µM. In short, it runs like this:
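20nM CYP1A2 with 100uM Luciferin-ME (at Km) in 100mM KPO4; compound preincubated 10 min, NADPH regeneration added, 60 min at room temperature. Luciferin quantified by luminescence after detection reagent; normalized to 57 uM furafylline.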

Experiment [4] can be described thus: NFAT Signaling Pathway (AID 444).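 Further: carbachol stimulus at about its EC50 of 1 µM final; on the % scale 0 is the no-effect control and ±100 the full control effect.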 The settings on record: Jurkat NFAT-bla M1, carbachol, beta-lactamase ratio, 5 h; at 7.69 µM (top of the series) unless noted. In short, it runs like this: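 Jurkat cells carrying an NFAT-driven β-lactamase reporter and co-transfected muscarinic M1 receptor were treated with compound plus carbachol (1 uM final, an EC50 level) for 5 h at 37 °C. CCF4 loading followed for 1 h at RT; 460/530 nm ratio gave %activity.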

Experiment [5] in a line: Stat Signaling Pathway (AID 446).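 Further: ME-180 cervical cancer cells given 40 pM IL-6 alongside compound; SIE-controlled beta-lactamase reporter measured as 460/530 nm FRET emission ratio; on the % scale 0 is the no-effect control and ±100 the full control effect.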 The settings on record: ME-180 (cervical carcinoma) SIE beta-lactamase reporter, IL-6 stimulated, 5 h; at 7.69 µM (top of the series) unless noted. Summed up:
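ME-180 cells carrying a SIE-driven beta-lactamase reporter are stimulated with 40 pM IL-6 for 5 h at 37C in the presence of compound. The 460/530 nm FRET substrate ratio is read after 2.5 h at RT. Data are normalised to 300 pM IL-6 and to 125 nM JAK inhibitor controls.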

For experiment [6], the target named is Glucocorticoid receptor (Homo sapiens) (UniProt P04150). Description: GR-EFC Redistribution (AID 451; calls by dose curve; further: potency means the concentration at half of the fitted maximal effect). The settings on record: CHO-K1 GR-EFC translocation, beta-gal luminescence, 2 h. Summed up: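 CHO-K1 cells stably expressing nuclear-localized β-gal enzyme acceptor and GR fused C-terminally to the enzyme donor fragment; ligand-driven nuclear translocation restores β-gal by complementation. Compounds titrated up to 46 uM final, 2 h at 37 °C; luminescence read.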

For experiment [7], the target named is Mitogen-activated protein kinase 10 (Mus musculus) (UniProt Q61831). Kind of experiment: JNK3 AlphaScreen Assay (AID 530).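 Further: kinase came from lysate of stimulated human HepG2 cells; signal reports phosphorylation of biotinylated GST-cJun 1-79 at Ser73 with 10 µM ATP; on the % scale 0 is the no-effect control and ±100 the full control effect.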 The settings on record: JNK3 lysate, c-Jun phosphorylation; series mostly up to 57.1 µM. In short, it runs like this:
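Inhibitors reduce antibody binding to phosphorylated biotin-cJun, lowering AlphaScreen luminescence. Lysates from HepG2 cells pre-activated by IL-1beta plus TNF-alpha supplied JNK3; compounds were titrated.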

The target in experiment [8] is 3',5'-cyclic-AMP phosphodiesterase 4B (Homo sapiens) (UniProt Q07343). Kind of experiment: qHTS Assay for Inhibitors of PDE-IV (AID 607; active means well fitted activation curve with a large enough effect in the main read-out, with a control signal flat, not every such curve was filed as active; further: % of control where 0% means no effect). The settings on record: HEK293 ACTOne CNG channel cells, membrane potential fluorescence; series mostly up to 22.9 µM. In short, it runs like this: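 HEK293 ACTOne cells with CNG channel (1000/well), endogenous PDE4; membrane potential dye, compounds up to 22.9 uM final. Fluorescence Ex 535/Em 590; RO 20-1724 (100 uM final) as reference.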
(In qHTS, concentration-response curves come from the screen itself.)

Experiment [9] concerns the target Cytochrome P450 3A4 (Homo sapiens) (UniProt P08684). Kind of experiment: qHTS Assay for Activators of Cytochrome P450 3A4 (AID 885; active means well fitted curve in the direction sought with a large enough effect; an effect the other way counts as inactive or inconclusive; further: nearly all actives have a fitted effect of over 65% in size; further: potency means the concentration at half of the fitted maximal effect). The settings on record: recombinant CYP3A4, Luciferin-PPXE luminescence, 60 min; series mostly up to 57.1 µM. In short, it runs like this:
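Human CYP3A4 (20 nM) with Luciferin-PPXE at 25 uM (its KM) in 200 mM KPO4; 10 min compound preincubation, then NADPH regeneration and 60 min reaction at RT. Luciferin read by luminescence; normalized to 57 uM ketoconazole full inhibition.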

The target of experiment [10] is Cytochrome P450 2C19 (Homo sapiens) (UniProt P33261). Kind of experiment: qHTS Assay for Inhibitors and Substrates of Cytochrome P450 2C19 (AID 899; active means well fitted curve in the direction sought with a large enough effect; an effect the other way counts as inactive or inconclusive; further: potency means the concentration at half of the fitted maximal effect; nearly all actives have a fitted effect of over 60% in size). The settings on record: recombinant CYP2C19, luciferin-H EGE luminescence; series mostly up to 57.1 µM. In short, it runs like this:
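NADPH-dependent conversion of Luciferin-H EGE (10uM, at KM) by 5nM enzyme in 50mM KPO4, 60 min at 37C following 10 min compound preincubation. Stopped with luciferin detection buffer; luminescence read after 20 min.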

The nature of experiment [11]: qHTS Assay for Lipid Storage Modulators (AID 1519; calls by dose curve). The settings on record: Drosophila S3 cells, BODIPY lipid droplet/cell ratio, laser cytometry, cells loaded with oleic acid; for activity change, negative = inhibition: at 57.5 µM (top of the series). Summed up:
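Cells seeded at 5,000 per well were treated with compounds over a concentration series and loaded with oleic acid (400 uM, as added). Lipid droplet fluorescence (488 nm excitation, 500-530 nm channel) was read by laser-scanning cytometry and normalized to 20 uM Triacsin C.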

Experiment [12] is described as follows: Primary qHTS for small molecule stabilizers of the endoplasmic reticulum resident proteome: Secreted ER Calcium Modulated Protein (SERCaMP) assay (AID 1508630; active means well fitted curve in the direction sought with a large enough effect; an effect the other way counts as inactive or inconclusive; further: on the % scale 0 is the no-effect control and ±100 the full control effect). The settings on record: SH-SY5Y GLuc-SERCaMP (Gaussia luciferase released on ER calcium loss) secretion, thapsigargin, luminescence; series mostly up to 38.4 µM. Summed up: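 GLuc-SERCaMP-expressing SH-SY5Y cells, pretreated 16 h with compound, are challenged with thapsigargin to empty ER calcium stores; after 4 h, coelenterazine is added directly to the medium and luminescence is imaged.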

The target of experiment [13] is Cytochrome P450 2D6 (Homo sapiens) (UniProt P10635). Description: qHTS Assay for Inhibitors and Substrates of Cytochrome P450 2D6 (AID 891; active means well fitted curve in the direction sought with a large enough effect; an effect the other way counts as inactive or inconclusive; further: potency means the concentration at half of the fitted maximal effect; nearly all actives have a fitted effect of over 60% in size). The settings on record: recombinant CYP2D6, luciferin-ME EGE luminescence; series mostly up to 57.1 µM. Summed up: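 Human CYP2D6 (5 nM) with 30 uM Luciferin-ME EGE (at Km) in 100 mM KPO4, compound preincubated 10 min, then NADPH regeneration system for 60 min at room temperature. Luciferin read by luminescence; normalized to 1.43 uM quinidine.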

The mark [14] stands for this setting: measured here: cell count channel max response.
Setting [15] is: measured here: lipid channel max response.

Inconclusive results are not listed. Calls of active or inactive are those of the source. Unless noted, the call rests on the fitted dose curve; in most records, active means well fitted curve in either direction with a large enough effect (not every such curve was filed as active); inconclusive means small, poorly fitted or top-dose-only effect, or another doubt; inactive means flat fitted curve, though single readings scatter.

Chain of Cytochrome P450 1A2 (Homo sapiens) (P05177 whole entry, looked up): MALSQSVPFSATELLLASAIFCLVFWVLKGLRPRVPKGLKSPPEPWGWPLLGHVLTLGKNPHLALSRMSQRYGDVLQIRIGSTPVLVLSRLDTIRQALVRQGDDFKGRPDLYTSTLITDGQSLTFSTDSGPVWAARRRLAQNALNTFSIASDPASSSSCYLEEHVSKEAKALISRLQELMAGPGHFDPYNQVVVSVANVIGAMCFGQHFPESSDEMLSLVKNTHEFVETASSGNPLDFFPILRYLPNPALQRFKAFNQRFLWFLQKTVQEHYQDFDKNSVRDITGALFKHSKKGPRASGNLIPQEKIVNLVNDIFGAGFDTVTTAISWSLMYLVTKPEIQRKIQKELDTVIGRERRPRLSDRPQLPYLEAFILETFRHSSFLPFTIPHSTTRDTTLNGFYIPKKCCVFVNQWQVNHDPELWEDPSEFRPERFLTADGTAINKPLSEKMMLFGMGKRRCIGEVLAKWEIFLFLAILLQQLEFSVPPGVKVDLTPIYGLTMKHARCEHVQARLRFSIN
Chain of Lysosomal acid glucosylceramidase (Homo sapiens) (P04062 whole entry, looked up): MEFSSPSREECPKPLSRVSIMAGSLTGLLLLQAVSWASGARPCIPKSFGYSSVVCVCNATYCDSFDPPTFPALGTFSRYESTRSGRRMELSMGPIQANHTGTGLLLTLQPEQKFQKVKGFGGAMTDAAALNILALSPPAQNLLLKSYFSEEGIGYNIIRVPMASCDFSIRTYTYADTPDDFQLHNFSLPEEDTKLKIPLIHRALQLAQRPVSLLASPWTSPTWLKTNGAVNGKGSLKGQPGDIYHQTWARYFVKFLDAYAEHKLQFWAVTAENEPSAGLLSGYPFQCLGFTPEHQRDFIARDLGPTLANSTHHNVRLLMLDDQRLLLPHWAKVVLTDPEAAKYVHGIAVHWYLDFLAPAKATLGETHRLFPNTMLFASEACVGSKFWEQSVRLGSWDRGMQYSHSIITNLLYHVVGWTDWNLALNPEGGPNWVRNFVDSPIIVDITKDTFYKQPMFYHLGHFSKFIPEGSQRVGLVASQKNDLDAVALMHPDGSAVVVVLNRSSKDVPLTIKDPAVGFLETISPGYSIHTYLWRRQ
Chain of Glucocorticoid receptor (Homo sapiens) (P04150 whole entry, looked up, the tested form may be a part): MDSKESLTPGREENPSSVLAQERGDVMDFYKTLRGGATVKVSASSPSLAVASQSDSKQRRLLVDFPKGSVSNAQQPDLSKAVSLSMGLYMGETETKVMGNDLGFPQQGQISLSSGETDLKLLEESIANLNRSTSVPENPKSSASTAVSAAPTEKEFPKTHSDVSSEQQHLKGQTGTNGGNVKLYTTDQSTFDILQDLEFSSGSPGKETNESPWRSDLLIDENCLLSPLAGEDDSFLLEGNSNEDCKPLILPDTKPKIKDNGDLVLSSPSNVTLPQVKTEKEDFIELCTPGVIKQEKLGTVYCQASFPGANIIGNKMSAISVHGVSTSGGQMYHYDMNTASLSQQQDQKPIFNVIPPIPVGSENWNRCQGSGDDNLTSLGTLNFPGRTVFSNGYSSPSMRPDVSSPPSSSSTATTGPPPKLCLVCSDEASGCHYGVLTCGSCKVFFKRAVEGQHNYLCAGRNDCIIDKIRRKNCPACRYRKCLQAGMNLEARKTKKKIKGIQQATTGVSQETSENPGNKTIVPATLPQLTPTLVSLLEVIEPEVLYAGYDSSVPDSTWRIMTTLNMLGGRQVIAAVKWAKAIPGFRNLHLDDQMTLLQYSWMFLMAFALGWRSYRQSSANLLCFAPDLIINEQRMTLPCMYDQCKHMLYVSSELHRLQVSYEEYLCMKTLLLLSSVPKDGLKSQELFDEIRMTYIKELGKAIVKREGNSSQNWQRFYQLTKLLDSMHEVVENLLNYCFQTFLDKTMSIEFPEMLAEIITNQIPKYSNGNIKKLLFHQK
Chain of Cytochrome P450 3A4 (Homo sapiens) (P08684 whole entry, looked up): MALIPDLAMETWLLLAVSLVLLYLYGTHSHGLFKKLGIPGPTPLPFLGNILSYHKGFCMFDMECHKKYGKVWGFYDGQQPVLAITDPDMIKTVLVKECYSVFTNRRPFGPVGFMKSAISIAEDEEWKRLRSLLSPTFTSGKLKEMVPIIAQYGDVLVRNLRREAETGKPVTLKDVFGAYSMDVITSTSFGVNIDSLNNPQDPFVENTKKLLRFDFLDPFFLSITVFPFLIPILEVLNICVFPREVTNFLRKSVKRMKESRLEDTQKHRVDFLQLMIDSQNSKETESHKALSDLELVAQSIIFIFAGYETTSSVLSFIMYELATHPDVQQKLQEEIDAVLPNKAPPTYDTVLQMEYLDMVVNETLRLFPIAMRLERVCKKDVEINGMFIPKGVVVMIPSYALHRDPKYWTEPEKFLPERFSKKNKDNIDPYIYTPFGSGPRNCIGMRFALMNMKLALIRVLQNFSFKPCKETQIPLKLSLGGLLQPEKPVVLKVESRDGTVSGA
Chain of 3',5'-cyclic-AMP phosphodiesterase 4B (Homo sapiens) (Q07343 whole entry, looked up): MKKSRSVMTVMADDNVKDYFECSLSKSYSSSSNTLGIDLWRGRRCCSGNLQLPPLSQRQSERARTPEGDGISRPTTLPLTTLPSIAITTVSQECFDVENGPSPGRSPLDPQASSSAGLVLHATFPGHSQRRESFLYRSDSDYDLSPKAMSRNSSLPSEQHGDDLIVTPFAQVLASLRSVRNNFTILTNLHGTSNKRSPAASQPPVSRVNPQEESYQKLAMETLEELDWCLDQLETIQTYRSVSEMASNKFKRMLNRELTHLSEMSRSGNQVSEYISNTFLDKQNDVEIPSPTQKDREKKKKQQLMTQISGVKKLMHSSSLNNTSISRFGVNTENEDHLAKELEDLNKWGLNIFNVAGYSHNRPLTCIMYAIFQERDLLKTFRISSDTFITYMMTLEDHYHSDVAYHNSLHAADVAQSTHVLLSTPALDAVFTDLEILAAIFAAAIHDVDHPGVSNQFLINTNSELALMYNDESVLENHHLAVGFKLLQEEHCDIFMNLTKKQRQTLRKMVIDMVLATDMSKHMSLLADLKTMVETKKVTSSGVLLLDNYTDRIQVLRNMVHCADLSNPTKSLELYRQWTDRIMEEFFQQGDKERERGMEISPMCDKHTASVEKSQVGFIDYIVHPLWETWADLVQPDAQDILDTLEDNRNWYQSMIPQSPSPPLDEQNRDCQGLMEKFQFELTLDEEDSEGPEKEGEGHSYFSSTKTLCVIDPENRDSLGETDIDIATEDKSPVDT
Chain of Cytochrome P450 2D6 (Homo sapiens) (P10635 whole entry, looked up): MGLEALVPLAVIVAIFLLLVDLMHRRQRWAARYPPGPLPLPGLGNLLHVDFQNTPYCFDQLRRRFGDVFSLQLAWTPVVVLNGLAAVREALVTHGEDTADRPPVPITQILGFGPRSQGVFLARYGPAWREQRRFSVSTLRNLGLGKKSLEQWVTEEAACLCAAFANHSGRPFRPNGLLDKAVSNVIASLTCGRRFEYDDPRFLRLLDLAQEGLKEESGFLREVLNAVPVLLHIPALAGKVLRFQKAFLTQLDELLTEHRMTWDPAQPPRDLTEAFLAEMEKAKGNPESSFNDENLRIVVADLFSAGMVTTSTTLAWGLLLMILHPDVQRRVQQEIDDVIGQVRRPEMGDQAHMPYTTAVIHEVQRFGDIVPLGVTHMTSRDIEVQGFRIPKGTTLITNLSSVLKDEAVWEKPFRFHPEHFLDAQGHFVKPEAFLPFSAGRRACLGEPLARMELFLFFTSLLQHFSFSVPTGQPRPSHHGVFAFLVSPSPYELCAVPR
Chain of Cytochrome P450 2C19 (Homo sapiens) (P33261 whole entry, looked up): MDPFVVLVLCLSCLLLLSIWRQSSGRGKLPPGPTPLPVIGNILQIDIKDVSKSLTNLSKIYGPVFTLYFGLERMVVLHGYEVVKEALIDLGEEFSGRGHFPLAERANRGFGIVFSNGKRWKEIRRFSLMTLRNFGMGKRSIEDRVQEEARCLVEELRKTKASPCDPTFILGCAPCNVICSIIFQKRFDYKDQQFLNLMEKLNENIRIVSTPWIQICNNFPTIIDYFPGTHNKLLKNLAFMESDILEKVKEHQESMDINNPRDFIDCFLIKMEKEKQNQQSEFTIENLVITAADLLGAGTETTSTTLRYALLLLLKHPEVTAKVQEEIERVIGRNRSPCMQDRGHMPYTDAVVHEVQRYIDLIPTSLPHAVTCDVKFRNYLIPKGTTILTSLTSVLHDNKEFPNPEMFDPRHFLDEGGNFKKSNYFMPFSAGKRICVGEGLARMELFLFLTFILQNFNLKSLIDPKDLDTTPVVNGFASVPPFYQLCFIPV

Regarding `O=C(c1cccc(F)c1)N1CCC[C@@]2(CCN(Cc3nccs3)C2)C1`, the Potency in [1] is > 11.4 µM (inactive); in experiment [3], 12.6 µM (active); in experiment [6], > 46 µM (inactive); in experiment [10], 2.51 µM (active). For the same compound, the activity change, negative = inhibition was 2.29% (inactive) in [2], 7.56% (inactive) in [4] and 3.24% (inactive) in [11]. In addition, the activity, negative = inhibition in experiment [5] was -0.114% (inactive). For the same compound, the result in experiment [7] was inactive. In addition, the Potency entry in experiment [8], in experiment [9] and in experiment [12] was “inactive” each time. Also, the results for the max response in experiment [11] (setting [14]) and in experiment [11] (setting [15]) were 16.4% and 22.4%, respectively.

With `O=C(c1cnccn1)N1CCC2(CC1)CCN(C(c1ccccc1)c1ccccc1)CC2`, the Potency in [1] was > 11.4 µM (inactive); in experiment [3], 10 µM (active); in experiment [6], > 46 µM (inactive); in [9], 3.16 µM (active); in experiment [13], 3.98 µM (active). Besides, the activity change, negative = inhibition in experiment [2] is 8.38% (inactive); in [4], -20.1% (inactive); in [11] it was 1.71% (inactive). In addition, in [5], the activity, negative = inhibition is 6.95% (inactive). Moreover, the outcome in [7] was inactive. Further, the Potency result in [8] and in experiment [12] was “inactive” each time. The figures for the max response in experiment [11] (setting [14]) and in experiment [11] (setting [15]) were 1.55% and 5.2%, respectively.

With `O=C(c1ccco1)N1CCC[C@@]2(CCN(Cc3ccccc3)C2)C1`, the Potency in experiment [1] was > 11.4 µM (inactive); in [6] it was > 46 µM (inactive); in experiment [13], 2 µM (active). Further, the activity change, negative = inhibition in experiment [2] is -5.26% (inactive); in [4] it was -3.82% (inactive); in experiment [11], 2.21% (inactive). In addition, the Potency result in experiment [3], in experiment [8], in [9] and in experiment [12] was “inactive” each time. Also, the activity, negative = inhibition in experiment [5] was -7.43% (inactive). Further, the outcome in experiment [7] was inactive. In addition, the max response is -0.541% in experiment [11] (setting [14]) and 7.17% in experiment [11] (setting [15]).

Regarding `O=C(Nc1cccc(F)c1)N1CC[C@@]2(CCCN(C(=O)c3cccc(F)c3)C2)C1`, the Potency in experiment [1] was > 11.4 µM (inactive); in experiment [3] it was 12.6 µM (active); in experiment [6] it was > 46 µM (inactive). Also, the activity change, negative = inhibition is -6.61% (inactive) in [2], 16.9% (inactive) in [4] and 6.49% (inactive) in experiment [11]. For the same compound, the activity, negative = inhibition in experiment [5] is -1.65% (inactive). In [7], the result was inactive. The Potency result in experiment [8], in experiment [9] and in experiment [12] was “inactive” each time. The max response in experiment [11] (setting [14]) worked out at 12.4%; in [11] (setting [15]), 22.3%.

`COc1ccc(NC(=O)N2CCCC3(CCN(C(=O)c4csnn4)CC3)C2)cc1`: the figures for the Potency in experiment [1] and in experiment [6] were > 11.4 µM (inactive) and > 46 µM (inactive), respectively. The activity change, negative = inhibition in experiment [2] is -1.51% (inactive); in experiment [4], -2.25% (inactive); in experiment [11], 6.81% (inactive). Moreover, the Potency entry in [3], in [8], in experiment [9] and in [12] was “inactive” in each case. Also, the activity, negative = inhibition in [5] is -9.13% (inactive). For the same compound, the compound was classed as inactive in experiment [7]. The max response in experiment [11] (setting [14]) worked out at 11.2%; in [11] (setting [15]), 22.4%.

On to `CC(C)CN1CC[C@@]2(CCCN(C(=O)c3csnn3)C2)C1`, for which the Potency is > 11.4 µM (inactive) in experiment [1], > 46 µM (inactive) in [6] and 0.501 µM (active) in [13]. The figures for the activity change, negative = inhibition in experiment [2], in experiment [4] and in experiment [11] were -0.149% (inactive), -1.84% (inactive) and 1.65% (inactive), respectively. Further, the Potency result in [3], in [8], in [9] and in experiment [12] was “inactive” in each case. For the same compound, the activity, negative = inhibition in experiment [5] is 5.64% (inactive). The compound was classed as inactive in [7]. Also, the max response in [11] (setting [14]) was -1.75%; in experiment [11] (setting [15]), 2.01%.
